The whole screen tested about 48,000 compounds, of which about 13,000 (27%) showed an effect of 50% or more. This is one part of the list.
tested on: Wolbachia pipientis; assay: Anti-Wolbachia Cell-Based Screen; format: functional; set-up: scale not given: in the data most compounds retested in dose-response had high values; details: 5 µM

Q: Which “Percent Effect” value does the source give for `CCC(NS(=O)(=O)c1ccc(C(=O)NC2CC2)cc1)c1ccnn1C` (configuration not stated) here?
A: -9.031%

Q: For `COc1cccc2c1OCCCN(c1nc(C)nc3c1CCNCC3)C2`, which “Percent Effect” value is on record?
A: -7.329%

Q: `COc1ccc(CN2CCN(S(=O)(=O)c3cc(C(=O)O)cs3)CC2)cc1` was tested. Which “Percent Effect” value did it give?
A: 1.54%

Q: How did the “Percent Effect” value turn out when `O=C(NCCNc1ncccn1)N1CCN(Cc2cccnc2)CC1` was run?
A: -0.1396%

Q: `CCN(CC)CC1CN(CCc2ccccc2)Cc2nccn2C1.O=C(O)C(F)(F)F.O=C(O)C(F)(F)F` (configuration not stated) was tested. Which “Percent Effect” value did it give?
A: 77.99%

Q: With `COc1ccc(C(C)NCc2c[nH]nc2C)cc1Br.Cl` (configuration not stated) as the compound, how does the “Percent Effect” value read?
A: 2.435%

Q: With `CCN1CCN(c2ccc(NC(C)c3nc(C(C)C)no3)c(C)c2)CC1` (configuration not stated) as the compound, how does the “Percent Effect” value read?
A: 117.8%

Q: For `Cc1ncsc1C(=O)N1CCN(Cc2ccccc2)CC1C` (configuration not stated), which “Percent Effect” value is on record?
A: 4.154%

Q: With `c1ccc(-c2nc(CCNCc3ccncc3)co2)cc1` as the compound, how does the “Percent Effect” value read?
A: 91.06%

Q: For `Cc1cccc(-n2cc(CN3CCN(C)[C@@H]4CS(=O)(=O)C[C@@H]43)cn2)c1`, which “Percent Effect” value is on record?
A: -4.421%

Q: `Cc1cccc2c(=O)c(C(=O)N3CCCC4(CN(C)C(=O)O4)C3)c[nH]c12` (configuration not stated) was tested. Which “Percent Effect” value did it give?
A: 3.697%

Q: For `Cl.c1csc(-c2noc(C3CCCNC3)n2)c1` (configuration not stated), which “Percent Effect” value is on record?
A: 100.6%

Q: How did the “Percent Effect” value turn out when `Cc1nc(C)c(C(=O)N2CCc3nnc(C4CCCN4C)n3CC2)s1` (configuration not stated) was run?
A: 98.46%

Q: Which “Percent Effect” value does the source give for `CN(CC(=O)N1CCCC1Cn1cccn1)C1CC1` (configuration not stated) here?
A: -6.628%

Q: For `Cc1ccsc1[C@@H]1CCN(C(=O)c2cc3ccccc3[nH]2)C[C@H]1O`, which “Percent Effect” value is on record?
A: -6.106%

Q: For `CCn1ncc2c1CN(C(=O)c1ccc3c(c1)OCO3)CC2COC` (configuration not stated), which “Percent Effect” value is on record?
A: 10.24%

Q: With `CCN1CCC2(CC1)CC(NC(=O)c1csnn1)c1ccccc1O2.O=C(O)C(F)(F)F` (configuration not stated) as the compound, how does the “Percent Effect” value read?
A: -74.83%

Q: For `O=C(N1CCCC1)N1CCC2(CC1)CN(c1cccnc1)C(=O)CO2.O=C(O)C(F)(F)F`, which “Percent Effect” value is on record?
A: 93.48%

Q: `Cc1cncc(C(=O)N2CCO[C@H]3[C@H](Oc4ccccn4)CC[C@@H]32)c1.O=C(O)C(F)(F)F.O=C(O)C(F)(F)F` was tested. Which “Percent Effect” value did it give?
A: -8.484%

Q: How did the “Percent Effect” value turn out when `Cc1nc(CC(=O)N2CCOC(c3nc(C(C)(C)C)n[nH]3)C2)cs1` (configuration not stated) was run?
A: -6.24%

Q: `Cc1cnn(CC2CN(Cc3csc(C4CCCC4)n3)CCO2)c1` (configuration not stated) was tested. Which “Percent Effect” value did it give?
A: 109.2%

Q: With `Cn1cc(-c2csc(N3CCN(C(=O)OC(C)(C)C)CC3)n2)cn1` as the compound, how does the “Percent Effect” value read?
A: 8.816%

Q: With `Cc1n[nH]c(C)c1CNC(=O)NC1CCCCC1` as the compound, how does the “Percent Effect” value read?
A: -5.785%

Q: How did the “Percent Effect” value turn out when `CCc1ccc(O)c(C(=O)N2CCN(CC(=O)N3CCCCC3)CC2)c1` was run?
A: -4.126%

Q: `O=C(c1cnc(C2CC2)s1)N1CCCCC1Cn1cccn1` (configuration not stated) was tested. Which “Percent Effect” value did it give?
A: 5.861%

Q: With `Cn1ccnc1CCNS(=O)(=O)c1ccc(Br)cc1` as the compound, how does the “Percent Effect” value read?
A: -0.8619%

Q: With `Cc1cc(C(=O)N2CCCS2(=O)=O)c(C)o1` as the compound, how does the “Percent Effect” value read?
A: 122.2%

Q: For `CC(=O)NC(C)(C)c1noc(C2(C#N)CCCCC2)n1`, which “Percent Effect” value is on record?
A: -6.661%

Q: With `Cc1nc(C)n(CC2CN(CCOCC(F)(F)F)CCO2)n1` (configuration not stated) as the compound, how does the “Percent Effect” value read?
A: -2.106%

Q: Which “Percent Effect” value does the source give for `O=C(NCC(O)c1ccc(Cl)s1)c1ccoc1` (configuration not stated) here?
A: 3.126%

Q: `Cc1cn2nc(N3CCCC3CC(C)(C)C)sc2n1` (configuration not stated) was tested. Which “Percent Effect” value did it give?
A: 1.66%

Q: With `CCCn1ncc(CN(Cc2cccnc2)Cc2cccs2)c1C` as the compound, how does the “Percent Effect” value read?
A: 103.6%

Q: How did the “Percent Effect” value turn out when `CCS(=O)(=O)NCC1OCCc2cn(CCOC)nc21` (configuration not stated) was run?
A: -0.9126%

Q: How did the “Percent Effect” value turn out when `CC1CN(C)c2ccccc2CN1C(=O)NCc1ccon1` (configuration not stated) was run?
A: 0.2534%

Q: How did the “Percent Effect” value turn out when `O=C(NC1(C(=O)O)CCCCC1)C1Cc2ccccc2O1` (configuration not stated) was run?
A: 26.74%

Q: Which “Percent Effect” value does the source give for `CCOCC(=O)N(Cc1ccco1)c1ccc(OC)c(F)c1` here?
A: -17.42%

Q: With `Cc1cc(NC(=O)N2CCCC(O)C2)nn1-c1ccccc1Cl` (configuration not stated) as the compound, how does the “Percent Effect” value read?
A: -23.68%

Q: For `CN(C)c1cc(C2CCCN2)ccn1` (configuration not stated), which “Percent Effect” value is on record?
A: 114.7%

Q: With `NC(=O)c1csc(N2CCCC(c3n[nH]c(=O)n3-c3ccccc3)C2)n1` (configuration not stated) as the compound, how does the “Percent Effect” value read?
A: -8.892%

Q: With `CCC[C@@H]1CN(C(=O)c2cc(-c3cccs3)n(C)n2)C[C@H]1NS(C)(=O)=O` as the compound, how does the “Percent Effect” value read?
A: 96.45%

Q: `O=C(Cc1ccccn1)N1CCC2(CC1)CN(c1ncccn1)CCO2.O=C(O)C(F)(F)F.O=C(O)C(F)(F)F` was tested. Which “Percent Effect” value did it give?
A: 8.931%

Q: `CC(c1nc(C2CC2)no1)N1CCN(Cc2cccnc2)CC1` (configuration not stated) was tested. Which “Percent Effect” value did it give?
A: 9.745%

Q: With `COC(=O)c1cccc(S(=O)(=O)NC(=O)c2cccc(OC)c2OC)c1` as the compound, how does the “Percent Effect” value read?
A: 4.901%

Q: With `COc1cc(C(=O)NCCc2cccc(C)c2)on1` as the compound, how does the “Percent Effect” value read?
A: -13.11%

Q: Which “Percent Effect” value does the source give for `COc1ccc(CNCc2ccnc(N3CCCCC3)c2)cc1OC` here?
A: 4.647%

Q: For `Cc1cnn(CC2CCCCN2C(=O)c2ccc3nnc(C)n3c2)c1` (configuration not stated), which “Percent Effect” value is on record?
A: -9.496%

Q: How did the “Percent Effect” value turn out when `O=C(CN1CCCC(c2ncc[nH]2)C1)NCCCN1CCCCCC1=O` (configuration not stated) was run?
A: 11.49%

Q: How did the “Percent Effect” value turn out when `CN(C(=O)CNc1ccc(C#N)cc1)C1CCCCC1` was run?
A: -20.31%

Q: For `Cc1nn(C)c(N(C)C)c1CNC1CCc2c(F)cccc21.Cl` (configuration not stated), which “Percent Effect” value is on record?
A: -3.746%

Q: For `COc1ccc(C2C3=C(CCCC3=O)Nc3nc(SC)nc(N)c32)cc1` (configuration not stated), which “Percent Effect” value is on record?
A: 12.57%

Q: How did the “Percent Effect” value turn out when `CCSc1ccc(NC(=O)NC2CCc3[nH]ncc3C2)cn1` (configuration not stated) was run?
A: -2.569%

Q: How did the “Percent Effect” value turn out when `c1cc(-c2noc(CN3CCn4c(nnc4C4CC4)C3)n2)co1` was run?
A: -9.374%

Q: With `CC(C(=O)NCCOc1ccc2c(c1)OCO2)n1cncn1` (configuration not stated) as the compound, how does the “Percent Effect” value read?
A: 5.572%

Q: With `Clc1ccc(C2(NCc3noc(C4CC4)n3)CCOCC2)cc1` as the compound, how does the “Percent Effect” value read?
A: -0.4021%

Q: For `Cc1ccc(CN2C[C@H]3CN(C(=O)c4ccno4)CCN3C2=O)cc1`, which “Percent Effect” value is on record?
A: -7.285%

Q: `COc1ccc(-c2cn(CCSc3ncn[nH]3)nn2)cn1` was tested. Which “Percent Effect” value did it give?
A: 4.594%

Q: With `O=C(COc1ccc(Cl)cc1)Nc1cnc(N2CCOCC2)nc1` as the compound, how does the “Percent Effect” value read?
A: -3.73%

Q: Which “Percent Effect” value does the source give for `CC(C)c1cc(CN2CCC(N)CC2)on1` here?
A: 102.3%

Q: How did the “Percent Effect” value turn out when `CCOc1cccc(CN(Cc2cnn(C)c2)CC(C)C)c1O` was run?
A: 5.177%

Q: With `CN(Cc1cccc(Cl)c1)Cc1nnsc1Cl` as the compound, how does the “Percent Effect” value read?
A: -20.09%

Q: How did the “Percent Effect” value turn out when `CC(=O)c1cccc(OCCCC(=O)N(C)Cc2ccccn2)c1` was run?
A: 14.18%

Q: `O=C(CNc1ccc(OC2CCOC2)cc1)NCc1cccs1` (configuration not stated) was tested. Which “Percent Effect” value did it give?
A: 90.04%

Q: `Cc1cc(C(F)(F)F)nc(CNC(=O)CCC2CCCCN2C)n1` (configuration not stated) was tested. Which “Percent Effect” value did it give?
A: -1.594%

Q: `CC1=Nc2c(c(=O)[nH]n2C2CCCC2)C(c2ccc(C(=O)O)cc2)S1` (configuration not stated) was tested. Which “Percent Effect” value did it give?
A: 117.5%

Q: Which “Percent Effect” value does the source give for `CC(C)C(C(=O)N1CCN(Cc2ccncc2)CC1)n1cncn1` (configuration not stated) here?
A: -9.917%

Q: Which “Percent Effect” value does the source give for `Cc1ncc2c(n1)CCCC2NC(=O)c1ccc(Cn2cccn2)cc1` (configuration not stated) here?
A: 102.9%

Q: For `C[C@]1(O)CN(Cc2cccc(C(=O)O)c2)CC[C@@H]1Oc1cccc(F)c1`, which “Percent Effect” value is on record?
A: 113.2%

Q: How did the “Percent Effect” value turn out when `CCc1ncc2c(n1)CN(C(=O)Cc1cc(OC)cc(OC)c1)C2` was run?
A: -17.96%

Q: With `Cl.O=C(c1ccnc(C2CCNCC2)c1)N1CCCC1` as the compound, how does the “Percent Effect” value read?
A: 87.63%

Q: With `CCOCc1cncc2c1CCN(S(=O)(=O)c1ccccc1)C2` as the compound, how does the “Percent Effect” value read?
A: -7.612%

Q: Which “Percent Effect” value does the source give for `Cc1noc(C2CCCCN2C(=O)NCc2ccco2)n1` (configuration not stated) here?
A: 91.67%

Q: With `CCn1ccnc1CN1CCCC1Cn1cc(C)cn1` (configuration not stated) as the compound, how does the “Percent Effect” value read?
A: 134.6%
